# According to PubChem BioAssay (EPA / NIEHS):
# Inconclusive results are not listed. The source made the active and inactive calls. How the source made its calls: active means hit-call score of the fitted dose curve at least 0.9, where 1 is the maximum; inconclusive means response in the unintended direction; inactive means score below 0.9.
# Key:
# Adra2b (gene 24174) = Adra2b (gene 24174) (UniProt P19328); assay: NVS_GPCR_rmAdra2B: NovaScreen (NVS) G Protein-Coupled Receptor Assay for hybird cells Adrenergic, Alpha 2B Receptor (Adra2B) (AID 2283306)
# Sequence of Adra2b (gene 24174) (P19328 whole entry, looked up): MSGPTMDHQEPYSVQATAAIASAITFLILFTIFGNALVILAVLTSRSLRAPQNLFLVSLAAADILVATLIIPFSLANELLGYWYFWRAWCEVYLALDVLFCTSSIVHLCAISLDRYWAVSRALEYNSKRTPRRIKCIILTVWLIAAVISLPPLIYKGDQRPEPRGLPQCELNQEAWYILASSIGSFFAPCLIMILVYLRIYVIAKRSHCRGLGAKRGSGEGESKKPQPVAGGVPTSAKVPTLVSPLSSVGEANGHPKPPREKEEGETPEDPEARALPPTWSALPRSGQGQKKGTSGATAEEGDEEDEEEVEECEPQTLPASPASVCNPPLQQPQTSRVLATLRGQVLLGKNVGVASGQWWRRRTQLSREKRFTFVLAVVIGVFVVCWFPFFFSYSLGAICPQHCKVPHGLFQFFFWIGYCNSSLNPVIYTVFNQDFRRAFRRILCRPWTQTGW
# How it was run: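 Compounds screened first at 25 uM in duplicate, with actives followed up in concentration-response; specific radioligand displacement from hybrid neuroglioma/blastoma cell membrane preparations measured by filter scintillation counting after 1 h, normalized to DMSO.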
# [1] = biological target: rat Neurotensin Receptor (NTS), Ntsr1 (gene 366274) (UniProt P20789); assay: NVS_GPCR_rNTS: NovaScreen (NVS) G Protein-Coupled Receptor Assay for rat Neurotensin Receptor (NTS) (AID 2283308)
# Sequence of rat Neurotensin Receptor (NTS), Ntsr1 (gene 366274) (P20789 whole entry, looked up): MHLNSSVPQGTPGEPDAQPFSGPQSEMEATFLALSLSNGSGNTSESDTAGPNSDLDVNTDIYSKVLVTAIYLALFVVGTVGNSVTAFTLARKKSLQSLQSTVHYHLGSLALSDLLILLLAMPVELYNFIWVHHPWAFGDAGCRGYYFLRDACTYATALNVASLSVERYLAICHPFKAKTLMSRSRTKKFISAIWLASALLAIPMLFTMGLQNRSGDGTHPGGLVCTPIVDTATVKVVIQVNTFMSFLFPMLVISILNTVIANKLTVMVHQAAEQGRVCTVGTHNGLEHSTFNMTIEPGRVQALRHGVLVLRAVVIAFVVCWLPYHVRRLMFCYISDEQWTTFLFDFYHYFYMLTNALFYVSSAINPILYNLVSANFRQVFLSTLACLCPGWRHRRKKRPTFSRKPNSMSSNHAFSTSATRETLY
# How it was run: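 Single-point duplicates at 25 uM, then concentration series to 50 uM max for hits, measured radioligand displacement on rat forebrain membrane preparations. Bound label counted by filtration scintillation at 1 h; signal loss relative to DMSO fitted.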
# [2] = biological target: rat Opioid Receptor, Non-selective Sodium (Na+) Binding, Oprm1 (gene 25601) (UniProt P33535); assay: NVS_GPCR_rOpiate_NonSelectiveNa: NovaScreen (NVS) G Protein-Coupled Receptor Assay for rat Opioid Receptor, Non-selective Sodium (Na+) Binding (AID 2283311)
# Sequence of rat Opioid Receptor, Non-selective Sodium (Na+) Binding, Oprm1 (gene 25601) (P33535 whole entry, looked up): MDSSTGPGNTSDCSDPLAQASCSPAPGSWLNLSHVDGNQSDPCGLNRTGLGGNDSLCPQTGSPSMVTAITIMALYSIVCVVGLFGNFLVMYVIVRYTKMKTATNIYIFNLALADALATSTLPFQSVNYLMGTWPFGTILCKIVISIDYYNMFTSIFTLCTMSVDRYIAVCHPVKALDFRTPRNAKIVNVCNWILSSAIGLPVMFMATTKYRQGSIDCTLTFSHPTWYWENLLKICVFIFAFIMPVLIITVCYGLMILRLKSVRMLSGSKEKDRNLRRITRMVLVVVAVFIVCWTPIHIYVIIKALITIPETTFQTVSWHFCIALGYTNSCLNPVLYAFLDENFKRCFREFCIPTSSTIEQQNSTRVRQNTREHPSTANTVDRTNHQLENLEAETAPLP
# How it was run: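 Filtration radioligand binding on rat forebrain membrane preparations, read 1.5 h after dosing. Single-concentration 25 µM primary screen in duplicate, followed by singleton concentration series to 50 µM max for actives; DMSO baseline.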
# [3] = biological target: bovine Gamma-Aminobutyric Acid Type A Receptor BDZ, alpha 1 site (GABARa1), GABRA1 (gene 780973) (UniProt P08219); assay: NVS_LGIC_bGABARa1: NovaScreen (NVS) Ligand-Gated Ion Channel Assay for bovine Gamma-Aminobutyric Acid Type A Receptor BDZ, alpha 1 site (GABARa1) (AID 2283321)
# Sequence of bovine Gamma-Aminobutyric Acid Type A Receptor BDZ, alpha 1 site (GABARa1), GABRA1 (gene 780973) (P08219 whole entry, looked up): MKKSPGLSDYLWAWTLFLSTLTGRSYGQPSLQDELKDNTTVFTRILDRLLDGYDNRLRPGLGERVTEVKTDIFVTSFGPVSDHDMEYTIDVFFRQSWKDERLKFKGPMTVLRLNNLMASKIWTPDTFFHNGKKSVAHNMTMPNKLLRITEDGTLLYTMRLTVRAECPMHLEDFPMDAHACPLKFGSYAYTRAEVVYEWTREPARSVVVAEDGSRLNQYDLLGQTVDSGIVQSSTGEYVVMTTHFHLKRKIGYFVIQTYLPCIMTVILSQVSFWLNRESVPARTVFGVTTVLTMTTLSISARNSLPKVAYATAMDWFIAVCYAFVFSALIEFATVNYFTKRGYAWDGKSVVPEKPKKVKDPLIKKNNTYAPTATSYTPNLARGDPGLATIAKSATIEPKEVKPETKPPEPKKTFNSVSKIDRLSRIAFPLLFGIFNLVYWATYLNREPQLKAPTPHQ
# How it was run: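 Bovine cortex membrane preparation, benzodiazepine site on GABA-A alpha1; specific radioligand displacement read after 0.75 h by filtration and scintillation. Screen at 25 uM, then singleton titrations up to 50 uM; DMSO baseline.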
# [4] = biological target: bovine Gamma-Aminobutyric Acid Type A Receptor BDZ, alpha 5 site (GABARa5), GABRA5 (gene 523515) (UniProt Q08E50); assay: NVS_LGIC_bGABARa5: NovaScreen (NVS) Ligand-Gated Ion Channel Assay for bovine Gamma-Aminobutyric Acid Type A Receptor BDZ, alpha 5 site (GABARa5) (AID 2283323)
# Sequence of bovine Gamma-Aminobutyric Acid Type A Receptor BDZ, alpha 5 site (GABARa5), GABRA5 (gene 523515) (Q08E50 whole entry, looked up): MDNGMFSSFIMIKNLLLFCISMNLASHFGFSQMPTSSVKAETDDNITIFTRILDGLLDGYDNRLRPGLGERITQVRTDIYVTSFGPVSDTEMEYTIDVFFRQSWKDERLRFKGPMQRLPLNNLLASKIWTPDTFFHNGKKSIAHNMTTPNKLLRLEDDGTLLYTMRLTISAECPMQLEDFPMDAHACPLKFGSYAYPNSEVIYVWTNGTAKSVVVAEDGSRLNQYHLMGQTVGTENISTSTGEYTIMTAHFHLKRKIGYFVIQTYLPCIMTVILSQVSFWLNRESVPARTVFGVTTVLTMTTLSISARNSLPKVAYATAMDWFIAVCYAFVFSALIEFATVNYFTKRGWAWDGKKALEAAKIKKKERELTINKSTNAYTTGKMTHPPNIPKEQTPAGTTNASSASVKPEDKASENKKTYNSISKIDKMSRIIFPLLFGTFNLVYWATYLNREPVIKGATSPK
# How it was run: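 Tested first in duplicate at a single 25 uM, with hits re-run in concentration series to a 50 uM maximum. Bovine hippocampal membranes; specific radioligand displacement measured by filter scintillation counting 1 hr post-dose.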
# [5] = biological target: Voltage-dependent N-type calcium channel subunit alpha-1B (Rattus norvegicus) (UniProt Q02294); assay: NVS_IC_rCaChN: NovaScreen (NVS) Ion Channel Assay for rat Calcium Channel, Type N (CaChN) (AID 2283317)
# NCBI gene 24521 = assay: NVS_IC_rKATPCh: NovaScreen (NVS) Ion Channel Assay for rat Potassium Channel, ATP-Sensitive (KATPCh) (AID 2283319)
# How it was run: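 Primary duplicate screen at 25 uM, then singleton concentration series to 50 uM maximum, in a rat cortex membrane radioligand displacement assay. Binding measured by filtration and scintillation 2 h post-dose; DMSO baseline.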
# [6] = biological target: human Serotonin, 5-Hydroxytryptamine Receptor 3 (5HT3), HTR3A (gene 3359) (UniProt P46098); assay: NVS_LGIC_h5HT3: NovaScreen (NVS) Ligand-Gated Ion Channel Assay for human Serotonin, 5-Hydroxytryptamine Receptor 3 (5HT3) (AID 2283325)
# Sequence of human Serotonin, 5-Hydroxytryptamine Receptor 3 (5HT3), HTR3A (gene 3359) (P46098 whole entry, looked up): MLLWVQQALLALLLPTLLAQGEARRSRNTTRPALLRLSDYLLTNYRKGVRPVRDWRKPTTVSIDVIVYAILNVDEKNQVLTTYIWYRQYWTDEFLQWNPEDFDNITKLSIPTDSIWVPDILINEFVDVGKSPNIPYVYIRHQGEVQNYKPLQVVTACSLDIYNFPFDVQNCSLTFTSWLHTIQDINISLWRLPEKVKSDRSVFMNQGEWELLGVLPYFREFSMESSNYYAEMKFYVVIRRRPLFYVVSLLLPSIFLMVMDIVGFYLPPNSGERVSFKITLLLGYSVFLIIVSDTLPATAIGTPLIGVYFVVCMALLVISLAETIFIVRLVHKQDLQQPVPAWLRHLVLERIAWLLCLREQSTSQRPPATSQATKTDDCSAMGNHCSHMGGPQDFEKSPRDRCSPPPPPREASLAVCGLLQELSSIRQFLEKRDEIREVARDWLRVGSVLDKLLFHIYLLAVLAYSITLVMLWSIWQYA
# How it was run: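 Initially tested at 25 uM in duplicate, then up to 50 uM in concentration-response for actives, compounds competed with a radioligand for HEK293-derived human 5-HT3 receptor. Bound counts were measured by filtration and scintillation at 1 h; loss of signal versus DMSO.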
compound,measurement,setting,value
O=P(Oc1ccccc1)(Oc1ccccc1)Oc1ccccc1,outcome,Adra2b (gene 24174),inactive
CCCCN(CCCC)SN(C)C(=O)Oc1cccc2c1OC(C)(C)C2,outcome,[1],inactive
Nc1cc2c3c(c1)C(c1ccccc1)=N[C@@H](NC(=O)c1cccnc1)C(=O)N3CC2,outcome,[2],inactive
same,outcome,[3],inactive
same,outcome,[4],inactive
ClC1=C(Cl)C2(Cl)C3C(Cl)C(Cl)CC3C1(Cl)C2(Cl)Cl (stereo not given),outcome,[5],inactive
OCC1CO1 (stereo not given),outcome,NCBI gene 24521,inactive
CCC1(c2ccccc2)C(=O)N=C(O)NC1=O (stereo not given),outcome,[3],inactive
CSC(C)(C)C=NO,outcome,[4],inactive
Nc1ccc(Cl)cc1,outcome,[6],inactive
